# Most compounds without a hit are left out; they make up all but 14% or so of the library.
# Pf growth 48h: inhibits P. falciparum growth in the first generation, 48 h; P. falciparum luciferase growth in erythrocytes, 48 h; Potency, µM (series often up to 28.7 µM), for inactives: at the highest dose activity change, negative = inhibition, hits mostly inhibitors; actives 5.9% (n = 310,000); AID 504832; further: potency means the concentration at half of the fitted maximal effect
#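 Luciferase-expressing parasites in RBCs, 2% Hct / 0.1% parasitemia final; RPMI 1640 + 0.5% Albumax; 37 C, 5% CO2, one generation; luminescence read-out, lower signal = inhibition.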
# MARV entry inh: Marburg virus entry inhibition; actives 1.8% (n = 300,000); Potency, µM (titrated, usually from 37.8 µM), for inactives: at the highest dose activity change, negative = inhibition, usual class: inhibitors; Marburg virus pseudotyped entry inhibition, cell reporter; AID 540276; calls by dose curve; tested in HEK293 cells; further: potency means the concentration at half of the fitted maximal effect
# Pf growth 96h: inhibits malaria parasite growth, 96 h; actives 6.9% (n = 320,000); AID 504834; P. falciparum luciferase reporter growth, 96 h; Potency, µM (series often up to 28.7 µM), inactives show top-dose activity change, negative = inhibition, hits mostly inhibitors; further: potency means the concentration at half of the fitted maximal effect
#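 Luminescence readout: decreased luciferase signal marks inhibited growth of reporter-expressing P. falciparum in infected red cells (2% hematocrit, 0.05% parasitemia final), exposed to compound two generations (96 h, 37 C, 5% CO2).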
# HCV inh: blocks hepatitis C virus | Huh7.5.1 HCVcc-Cre infection, luciferase reporter, 44 h | Potency, µM (doses to about 41.8 µM), without a hit: at the highest dose activity change, negative = inhibition, actives largely listed as inhibitors | actives 3.4% (n = 340,000); further: potency means the concentration at half of the fitted maximal effect
#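 HCVcc-Cre virus at an moi near 0.5 was added right after compound to cells cultured 4 h from seeding (1,000 cells/well). Luciferase activity was determined 44 h later, 15 min after substrate addition at RT.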
# Lassa entry inh: Lassa virus entry inhibition | Lassa virus pseudotype entry inhibition, cell reporter | Potency, µM (series often up to 37.9 µM), inactives show at the highest dose activity change, negative = inhibition, hits mostly inhibitors | actives 1.2% (n = 300,000) | AID 540256; calls by dose curve; tested in HEK293 cells; further: potency means the concentration at half of the fitted maximal effect; nearly all actives have a fitted effect of over 50% in size
# HCMV antiviral: inhibitors of human cytomegalovirus; activity change, negative = inhibition, % at 57.5 µM; HFF cells, HCMV-luciferase reporter, 72 h; hits give low values; actives 4.5% (n = 410,000); in the data active means activity change below about -60%; inconclusive means no clear call, values can overlap the other calls; inactive means above about -39%
#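 HFF cells seeded 16 h at 37C, treated with compounds, infected with luciferase-reporter HCMV at MOI 1 PFU/cell; luciferase read at 72 h post infection, normalized to buffer-only and Salinomycin controls.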
# * marks the source's active call; other numbers are inactive results; i = inactive; ? = inconclusive; . = not tested or not shown; [ ] = remark or other dose. Unless noted, the call rests on the fitted dose curve; in most records, active means well fitted inhibition curve with a large enough effect; inconclusive means small, poorly fitted or top-dose-only effect, or another doubt; inactive means no such curve, though single readings can be large or run the other way. On the % scale 0 is the no-effect control and ±100 the full control effect.
SMILES,Pf growth 48h,MARV entry inh,Pf growth 96h,HCV inh,Lassa entry inh,HCMV antiviral
Cc1cc2ccccc2n1CCNC(=O)c1ccc(S(=O)(=O)N2CCCCC2)cc1,2.1µM*,-5%,1.7µM*,-6%,.,43
CN(C)C(=O)CN1CCN(Cc2cn(C)nc2-c2ccc3c(c2)OCCO3)CC1,10%,12%[46.1 µM],10µM*,19%,10%[46.1 µM],-35
CC1=C(C(=O)Nc2ccc(Cl)cc2)C(c2ccccc2)n2ncc(C(=O)Nc3ccccc3)c2N1 (stereo not drawn),.,?,.,.,?,13
Cc1nc2ccccc2n1/N=C/c1ccc([N+](=O)[O-])o1,.,15µM*,.,10µM*,?,-67*
NNC(=O)Cn1cnc2ccccc21,0%,-4%[46.1 µM],15%,19%,-7%[46.1 µM],-4
CC1CCCCC12NC(=O)N(CC(=O)OCc1ccccc1F)C2=O (stereo not drawn),.,23%,.,20%,0%,13
CN1CCN(C(c2cccc(C(F)(F)F)c2)c2nnnn2C(C)(C)C)CC1 (stereo not drawn),-10%,-20%,.,-22%,-4%,-4
CC(=O)N1CCC(c2nc3ccccc3n2C(C)C(=O)NCc2ccccc2)CC1 (stereo not drawn),.,.,.,.,.,21
CSCCC(NS(=O)(=O)c1ccc2c(c1)OCCO2)C(=O)N(C)Cc1ccccc1F (stereo not drawn),12µM*,.,?,-26%,.,-23
COc1ccc(/C=C/c2c([N+](=O)[O-])c(=O)n(C)c(=O)n2C)cc1OC,?,?,-1%,-9%,13%,-33
Cc1ccccc1-c1cc(C(=O)NCc2ccc3c(c2)OCO3)n(CC2CC(c3cccnc3)=NO2)n1 (stereo not drawn),?,.,4.1µM*,-15%,.,?
Cc1cc(C)c(S(=O)(=O)N2CCN(C(=O)C3COc4ccccc4O3)CC2)c(C)c1 (stereo not drawn),?,.,0%,11µM*,.,8
Cc1cc(C)nc(N(C#N)CCOc2ccccc2)n1,-2%,?,11%,?,-1%,16
COc1cc(F)ccc1-c1csc(C(O)c2ccc(F)cc2)n1 (stereo not drawn),.,.,.,.,.,47
Cc1oc2ccc(O)c(CN3CCN(C)CC3)c2c1C(=O)Nc1cccc(Cl)c1C,.,-7%[46.1 µM],.,.,21%[46.1 µM],1
Cc1ccc(C(c2nnnn2C2CCCC2)N2c3ccccc3CC2C)cc1 (stereo not drawn),13µM*,-17%,?,-24%,1%,-28
CCC(C)N(C(=O)CSc1nc(-c2cccs2)nc2ccccc12)C1CCS(=O)(=O)C1 (stereo not drawn),.,?,.,?,?,-28
COc1ccc(N(CC(=O)Nc2ccc(S(=O)(=O)N3CCOCC3)cc2)S(=O)(=O)c2ccc(F)cc2)cc1,13µM*,?,-1%,14µM*,-28%,-6
COc1ccc(CCNc2ncnc3c2oc2ccccc23)cc1OC,?,?,2.9µM*,3.2µM*,?,-92*
COc1ccc(N(CC(=O)NC2CCCC2)C(=O)c2ccc(N3CCCCC3)nc2)cc1,9.3µM*,6%[46.1 µM],?,-7%,-21%,4
CCCCNC(=O)C(C)N(CCN(C)C)C(=O)CCCN1C(=O)NC(c2ccc([N+](=O)[O-])cc2)C(C(=O)OCc2ccccc2)=C1C (stereo not drawn),.,.,.,22µM*,.,.
CCOC(=O)c1c(C)c(C(=O)NC2CCCCCC2)c(C)n1C,-8%,22%,.,0%,1%,34
N#Cc1cccnc1N1CCN(C(C(=O)NC2CCCC2)c2ccco2)CC1 (stereo not drawn),.,.,.,.,.,12
Cc1ccc2oc(=O)c3cc(C(=O)NCCCN4CCN(C)CC4)sc3c2c1,6%,.,-10%,?,.,0
CCCSc1nnc(NC(=O)Nc2ccccc2)s1,48%,-23%,-98%,8%,12%,-99*
SMILES,Pf growth 48h,MARV entry inh,Pf growth 96h,HCV inh,Lassa entry inh,HCMV antiviral
CN(C)C1CN(Cc2cn(Cc3ccc(Cl)cc3)nn2)S(=O)(=O)C1 (stereo not drawn),.,.,.,.,.,-2
COc1ccc(Cl)cc1NC(=O)CN(C)CC(=O)NC(C)c1ccccc1 (stereo not drawn),10µM*,.,-16%,?,.,29
CC(C)(CNC(=S)NCCc1ccccc1)CNC(=S)NCCc1ccccc1,13µM*,?,?,?,?,-93*
C/C=C/c1cc(CN2CCN(c3ccccc3)CC2)c(O)c(OC)c1,1.3µM*,.,1.7µM*,10%,.,?
CC1(C)CC(C)(c2ccc(O)cc2O)N(c2ccc3ccccc3c2)C(=S)N1 (stereo not drawn),?,-9%[46.1 µM],?,10µM*,-4%,-15
CCOc1ccc(-n2c(SCc3ccc([N+](=O)[O-])cc3)nnc2-c2ccccc2)cc1,?,?,4.7µM*,-30%,?,?
CCc1noc(C)c1C(=O)Nc1ccc(S(=O)(=O)N2CCCCC2)cc1,?,-29%[46.1 µM],?,?,-6%,-15
Cn1c(-c2cccnc2)cc2cnc(Nc3ccc4c(c3)OCCO4)cc21,.,.,.,.,.,43
CC1=NN(c2ccc(Cl)c(C(=O)O)c2)C(=O)C1,4%,-19%,?,4%,11%,-11
COn1c2c(c3c4no[n+]([O-])c4ccc31)CCCC2,.,-6%,-16%,?,0%,?
COc1ccc(C(=O)NCCS(=O)(=O)NCc2ccccc2)cc1,2%,-19%,8%,-1%,-1%,-98*
COc1cccc(/C=C/C(=O)c2ccc(NC3=NCCCS3)cc2)c1,-22%,?,33%,-24%,-4%[46.1 µM],11
CCOC(=O)c1ccc(Nc2ncnc3ccc(C)cc23)cc1,?,?,-6%,-14%,-17%,-11
COc1ccc(C(=O)NNC(=O)c2ccc3ccccc3c2)cc1,.,7%,.,13%,-3%,3
COc1ccc2cc(CN(Cc3ccco3)Cc3nnnn3C3CCCCC3)c(=O)[nH]c2c1,?,?,8%,?,?,-84*
NC(=O)c1cc[n+](CC2=C(C(=O)O)N3C(=O)[C@@H](NC(=O)[C@@H](c4ccccc4)S(=O)(=O)[O-])[C@H]3SC2)cc1,.,-11%,.,.,?,.
CCN(CC)CCCNC(=O)CCc1c(C)nc2c(c1C)c(=O)n(C)c(=O)n2C,.,2%[46.1 µM],.,.,5%[46.1 µM],-65*
Cc1ccc(C2=NCC(C)n3c2c2ccc(C(F)(F)F)cc2[n+]3[O-])cc1 (stereo not drawn),.,.,.,.,.,23
CC1(C(=O)NC2CCCCC2)CCC(=O)N1Cc1cccnc1 (stereo not drawn),15%,.,-1%,9%,.,-82*
Cn1c(Nc2ccc(Cl)cc2F)nc2cc(-c3ccccc3)sc2c1=O,.,.,.,.,.,16
CC(C)[C@@H](C(=O)N1CCN(Cc2ccc3c(c2)OCO3)CC1)n1nnc2ccccc2c1=O,?,.,13µM*,?,.,3
CCN1CCN(Cc2ccc(NC(=O)c3cc(NC(=O)c4ccc5n[nH]nc5c4)cc(OC)c3)cc2C(F)(F)F)CC1,4.1µM*,.,2.3µM*,-14%,.,-7

# Compound activity deposited in PubChem by National Center for Advancing Translational Sciences (NCATS).
